The results in this text go back to article PMC5540273 (PLoS ONE, 2017).

Among the test systems are HCK; HIPK1; HIPK2; HIPK3; HIPK4; HPK1; HUNK; ICK; IGF1R.
What all share (details): concentration: 1 μM, replicates: in singlicate; n = 1
For a further test, the system named is T1, HASPIN.
T1 construct: gene GSG2
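Also: KINOMEscan kinase panel screen.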

For `COc1cccc(-c2nc(-c3ccccc3)[nH]c2-c2ccncc2)c1` [SB-610250], the “%Inh” value stood at 66% in the test on HASPIN; 0% with HCK; 0% with HIPK1; 0% in the test on HIPK2; 15% in the test with HIPK3; 7% in the test with HIPK4. The “%Inh” value stood at 43% in the test on HPK1, 31% with HUNK, 3% in the test with ICK and 16% in the test on IGF1R.

Regarding `Fc1cc(Cl)ccc1Nc1ccnc2cc(-c3ccc(CN4CCSCC4)o3)ccc12` [GW560106], the “%Inh” value with HASPIN was determined as 28%; in the test with HCK it was 95.3%; in the test on HIPK1, 3%; in the test with HIPK2, 0%; with HIPK3, 0%; with HIPK4, 0%. In addition, the “%Inh” value is on record as 20% in the test on HPK1, 71% in the test with HUNK, 0% with ICK and 25% in the test on IGF1R.

`Nc1cccc(-c2ccc3c(N)n[nH]c3c2)c1` [GSK2193613]: the “%Inh” value in the test with HASPIN came to 90.5%; in the test on HCK, 0%; in the test with HIPK1, 0%; in the test on HIPK2, 0%; in the test on HIPK3, 100%; in the test with HIPK4, 0%. Also, the “%Inh” value came out at 48% with HPK1, 23% with HUNK, 0% in the test on ICK and 8% in the test with IGF1R.

Regarding `O=C1NC(=O)C(c2ccccc2Cl)=C1Nc1cccc(Cl)c1` [SB-342409], the “%Inh” value in the test with HASPIN was found to be 0%; with HCK, 0%; with HIPK1 it was 0%; in the test with HIPK2, 0%; in the test with HIPK3 it was 2%; in the test with HIPK4 it was 3%. Further, the “%Inh” value in the test with HPK1 turned out to be 49%; in the test on HUNK, 0%; with ICK it was 45%; in the test on IGF1R it was 20%.

As to `CCOc1nccc(-c2c(-c3ccc(F)cc3)ncn2C2CCNCC2)n1` [SB-249175], the “%Inh” value was found to be 0% in the test on HASPIN; 0% with HCK; 59% with HIPK1; 44% in the test on HIPK2; 44% in the test on HIPK3; 6% with HIPK4. For the same compound, the “%Inh” value in the test with HPK1 came out at 12%; in the test on HUNK it was 0%; with ICK it was 65%; in the test on IGF1R, 0%.

Turning to `CCn1c(-c2nonc2N)nc2c(-c3ccccc3)ncc(OCCCN)c21.O=C(O)C(F)(F)F.O=C(O)C(F)(F)F` [GSK260205], the “%Inh” value in the test with HASPIN was determined as 9%; with HCK it was 0%; in the test on HIPK1 it was 0%; in the test on HIPK2, 0%; in the test with HIPK3 it was 38%; in the test with HIPK4, 0%. Besides, the “%Inh” value turned out to be 0% in the test with HPK1, 0% in the test with HUNK, 10% in the test with ICK and 0% in the test with IGF1R.

As for `CCNC(=O)/C=C/c1n[nH]c2cc(Sc3ccccc3C(=O)NC)ccc12`, the “%Inh” value is 14% in the test on HASPIN; 7% in the test on HCK; 23% with HIPK1; 2% in the test with HIPK2; 22% with HIPK3; 0% in the test on HIPK4. Moreover, the “%Inh” value in the test on HPK1 is reported as 8%; in the test on HUNK, 0%; in the test with ICK, 0%; in the test with IGF1R it was 10%.

On to `Nc1ncc(-c2ccc3nccc(-c4ccncc4)c3c2)cc1S(=O)(=O)N1CCCCC1` [GSK1693850], for which the “%Inh” value with HASPIN is 80%; with HCK, 0%; in the test with HIPK1, 42%; in the test on HIPK2, 0%; with HIPK3, 20%; with HIPK4, 57%. Further, the “%Inh” value with HPK1 was found to be 50%; with HUNK, 82%; with ICK, 16%; with IGF1R, 10%.

`CN(c1ccc(F)c(NC(=O)c2cccc(OC(C)(C)C#N)c2Cl)c1)c1ccc2nc(NC(=O)C3CC3)sc2n1`: the “%Inh” value in the test with HASPIN is 27%; in the test on HCK, 90%; in the test with HIPK1, 0%; in the test on HIPK2, 0%; in the test with HIPK3, 0%; in the test on HIPK4 it was 0%. For the same compound, the “%Inh” value in the test with HPK1 is on record as 0%; with HUNK, 1%; in the test on ICK, 0%; in the test with IGF1R it was 0%.

In the case of `COc1cccc2c(-c3ccncc3)c(-c3ccc(F)cc3)nn12` [GW468513], the “%Inh” value in the test on HASPIN is 15%; in the test on HCK, 0%; in the test with HIPK1, 0%; in the test with HIPK2, 0%; in the test on HIPK3, 10%; in the test with HIPK4 it was 4%. The “%Inh” value in the test on HPK1 was determined as 37%; in the test on HUNK, 18%; in the test on ICK it was 9%; with IGF1R it was 9%.

`Cl.Cl.NC(CNC(=O)c1cc(Br)c(-c2ccnc3[nH]ccc23)s1)c1ccccc1` (stereo not shown) [GSK1322949]: the “%Inh” value in the test on HASPIN worked out at 92.6%; with HCK, 0%; in the test with HIPK1, 65%; with HIPK2 it was 68%; in the test on HIPK3, 73%; in the test with HIPK4, 97.3%. The “%Inh” value worked out at 69% with HPK1, 0% with HUNK, 0% in the test on ICK and 0% in the test on IGF1R.

On to `CC(C)(C)c1ccc(C(=O)Nc2cn3cc(-n4ccnc4)ccc3n2)cc1`, for which the “%Inh” value stood at 7% in the test with HASPIN; 18% in the test with HCK; 32% with HIPK1; 28% in the test with HIPK2; 12% with HIPK3; 21% in the test with HIPK4. For the same compound, the “%Inh” value with HPK1, in the test on HUNK, in the test on ICK and in the test on IGF1R was 0% throughout.

`CNc1nccc(-c2ccc3c(N)n[nH]c3c2)n1` [GSK2206003]: the “%Inh” value in the test with HASPIN is 93%; in the test with HCK, 0%; in the test with HIPK1 it was 34%; in the test with HIPK2, 0%; in the test with HIPK3, 37%; in the test with HIPK4, 42%. Further, the “%Inh” value in the test with HPK1 stood at 55%; with HUNK, 0%; with ICK, 0%; in the test with IGF1R, 22%.

Consider `Cc1ccccc1CC(=O)N1CCc2cc(-c3cn(C)c4ncnc(N)c34)ccc21` [GSK2603346], for which the “%Inh” value amounted to 0% in the test on HASPIN; 13% in the test on HCK; 0% in the test with HIPK1; 0% in the test with HIPK2; 1% in the test with HIPK3; 0% with HIPK4. The “%Inh” value in the test with HPK1 is 74%; in the test on HUNK it was 0%; in the test on ICK it was 0%; in the test on IGF1R, 0%.

Turning to `COc1cc(Nc2nccc(N3CCC(NC(=O)Nc4ccc5c(c4)OCO5)C3)n2)cc(OC)c1OC` (stereo not shown) [GSK1379766], the “%Inh” value with HASPIN is 0%; in the test with HCK, 0%; in the test on HIPK1, 0%; in the test on HIPK2, 0%; in the test with HIPK3, 16%; in the test on HIPK4, 0%. Moreover, the “%Inh” value is on record as 78% in the test with HPK1, 0% in the test with HUNK, 26% in the test with ICK and 0% in the test with IGF1R.

Take `COC(=O)Nc1nc2ccc(Oc3ccc(CC(=O)Nc4cc(C(F)(F)F)ccc4F)cc3)cc2[nH]1` [GW680903]: the “%Inh” value with HASPIN, in the test with HCK, with HIPK1, in the test on HIPK2, with HIPK3 and in the test on HIPK4 was 0% each time. Further, the “%Inh” value with HPK1 was 60%; with HUNK, 15%; in the test on ICK, 0%; in the test on IGF1R it was 0%.
